Laboratory results reported in PubChem BioAssay (NCATS).
Results filed as inconclusive are left out. The source made the active and inactive calls. Unless noted, calls come from the whole dose curve; as a rule, active = well fitted curve in the direction sought with a large enough effect; inconclusive = small, poorly fitted or top-dose-only effect, or another doubt; inactive = no such curve, though single readings can be large; an effect the other way counts as inactive or inconclusive.

Legend:
[1] = biological target: Cytochrome P450 3A4 (Homo sapiens) (UniProt P08684); test: qHTS Assay for Inhibitors and Substrates of Cytochrome P450 3A4 (AID 884); note: % is set by controls: 0 for no effect and ±100 for the full control effect; nearly all actives have a fitted effect of over 50% in size
Sequence of Cytochrome P450 3A4 (Homo sapiens) (P08684 whole entry, looked up): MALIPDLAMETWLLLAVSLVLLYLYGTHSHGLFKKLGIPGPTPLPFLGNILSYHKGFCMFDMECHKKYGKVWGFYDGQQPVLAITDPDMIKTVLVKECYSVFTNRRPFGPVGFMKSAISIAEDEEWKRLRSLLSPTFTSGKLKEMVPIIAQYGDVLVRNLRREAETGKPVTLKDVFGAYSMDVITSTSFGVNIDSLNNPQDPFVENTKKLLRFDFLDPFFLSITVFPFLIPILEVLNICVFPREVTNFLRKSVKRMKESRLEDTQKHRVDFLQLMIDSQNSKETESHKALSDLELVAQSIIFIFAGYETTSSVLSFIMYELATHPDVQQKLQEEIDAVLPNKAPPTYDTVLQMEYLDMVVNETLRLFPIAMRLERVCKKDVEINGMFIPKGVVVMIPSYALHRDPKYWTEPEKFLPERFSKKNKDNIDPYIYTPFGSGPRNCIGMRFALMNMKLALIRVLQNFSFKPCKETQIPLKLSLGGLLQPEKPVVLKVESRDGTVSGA
Method in brief: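 Luminescent readout of luciferin produced by CYP3A4 (20 nM) dealkylation of Luciferin-PPXE, 25 uM (its KM). NADPH-driven reaction ran 60 min at RT after 10 min compound preincubation; data scaled to 57 uM ketoconazole as 100% inhibition.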

[2] = Confirmation and Secondary Assay for Modulators of Hemoglobin Beta Chain Splicing at IVS2 654 locus (AID 910);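 note: HeLa cells stably carrying EGFP split by mutant beta-globin IVS2-654 intron; % of control where 0% means no effect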
Method in brief: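 HeLa cells stably expressing EGFP interrupted by β-globin IVS2-654 intron, seeded overnight in Opti-MEM/2% FCS, then treated 2 days at 37 °C. Restored splicing read as total peak GFP intensity per well by laser scanning cytometry (488 nm excitation, 500–520 nm emission); 500 nM antisense PNA as control.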

[3] = Confirmation and Secondary Assay for Modulators of Hemoglobin Beta Chain Splicing at IVS2 705 locus (AID 930);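 note: HeLa cells stably expressing the EGFP-705 splicing reporter; GFP fluorescence per well restored by corrected splicing of the IVS2-705 intron in EGFP; % of control where 0% means no effect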
Method in brief: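 HeLa IVS2-705 EGFP reporter cells, 500/well, compound 2 d at 37C; correct splicing yields fluorescent EGFP. Control: 500 nM antisense PNA. Read-out: total peak GFP intensity.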

[4] = qHTS Assay for Lipid Storage Modulators (AID 1519; calls by dose curve; for activity change, negative = inhibition: % is set by controls: 0 for no effect and ±100 for the full control effect); details: Drosophila S3 cells, BODIPY lipid droplet/cell ratio, laser cytometry, cells loaded with oleic acid
Method in brief: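 Cells seeded at 5,000 per well were treated with compounds over a concentration series and loaded with oleic acid (400 uM, as added). Lipid droplet fluorescence (488 nm excitation, 500-530 nm channel) was read by laser-scanning cytometry and normalized to 20 uM Triacsin C.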

[5] = biological target: ATP-dependent 6-phosphofructokinase (Trypanosoma brucei brucei) (UniProt O15648); test: qHTS Assay to Find Inhibitors of T. brucei phosphofructokinase: hit validation (AID 492961); note: % is set by controls: 0 for no effect and ±100 for the full control effect
Sequence of ATP-dependent 6-phosphofructokinase (Trypanosoma brucei brucei) (O15648 whole entry, looked up): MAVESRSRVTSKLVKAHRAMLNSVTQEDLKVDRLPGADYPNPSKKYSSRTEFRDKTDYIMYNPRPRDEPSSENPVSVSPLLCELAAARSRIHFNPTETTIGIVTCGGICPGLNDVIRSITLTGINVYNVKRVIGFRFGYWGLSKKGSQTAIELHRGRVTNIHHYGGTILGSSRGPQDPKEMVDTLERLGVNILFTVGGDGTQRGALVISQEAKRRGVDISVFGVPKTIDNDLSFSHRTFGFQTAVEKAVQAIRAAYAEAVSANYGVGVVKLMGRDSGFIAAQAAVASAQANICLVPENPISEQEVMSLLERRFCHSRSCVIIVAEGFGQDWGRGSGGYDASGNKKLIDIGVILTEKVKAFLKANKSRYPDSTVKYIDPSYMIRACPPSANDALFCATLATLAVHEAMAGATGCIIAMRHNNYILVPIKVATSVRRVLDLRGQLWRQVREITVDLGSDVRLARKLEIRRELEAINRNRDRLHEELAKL
Method in brief: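 Luminescence from ADP-Glo reports ADP generated as T. brucei PFK (1.25 nM) phosphorylates 0.5 mM fructose-6-phosphate using 0.1 mM ATP. Reactions ran 45 min at room temperature, pH 8.0.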

[6] = biological target: Ubiquitin carboxyl-terminal hydrolase 1 (Homo sapiens) (UniProt O94782); test: Inhibitors of USP1/UAF1: Pilot qHTS (AID 504865);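 note: rhodamine fluorescence freed from ubiquitin-rhodamine substrate followed over time; top concentration of the series differs between compounds; % is set by controls: 0 for no effect and ±100 for the full control effect; nearly all actives have a fitted effect of over 35% in size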
Sequence of Ubiquitin carboxyl-terminal hydrolase 1 (Homo sapiens) (O94782 whole entry, looked up): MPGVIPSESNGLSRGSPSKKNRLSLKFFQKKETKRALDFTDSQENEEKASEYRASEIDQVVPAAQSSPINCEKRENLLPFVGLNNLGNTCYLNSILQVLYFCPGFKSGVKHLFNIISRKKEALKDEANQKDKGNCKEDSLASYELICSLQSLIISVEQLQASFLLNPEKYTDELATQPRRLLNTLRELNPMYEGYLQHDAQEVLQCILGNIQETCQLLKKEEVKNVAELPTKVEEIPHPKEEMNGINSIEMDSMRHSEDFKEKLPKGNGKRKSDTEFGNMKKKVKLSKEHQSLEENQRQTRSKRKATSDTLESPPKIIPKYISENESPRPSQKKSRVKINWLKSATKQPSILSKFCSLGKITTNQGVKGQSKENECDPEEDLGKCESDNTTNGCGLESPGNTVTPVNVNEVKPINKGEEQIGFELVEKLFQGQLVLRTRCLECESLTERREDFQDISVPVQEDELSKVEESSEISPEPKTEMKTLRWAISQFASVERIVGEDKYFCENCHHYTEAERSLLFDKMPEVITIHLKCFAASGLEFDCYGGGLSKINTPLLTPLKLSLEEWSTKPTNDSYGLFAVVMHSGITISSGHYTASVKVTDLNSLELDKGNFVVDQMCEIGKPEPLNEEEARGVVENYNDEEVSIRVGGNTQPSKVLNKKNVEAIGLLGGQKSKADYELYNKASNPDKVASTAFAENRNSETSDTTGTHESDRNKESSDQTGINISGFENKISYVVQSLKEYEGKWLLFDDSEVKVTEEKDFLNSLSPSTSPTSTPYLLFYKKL
Method in brief: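 USP1/UAF1 complex at 1 nM preincubated 15 min at room temperature with compound, then Ub-Rho substrate added at 150 nM final. Fluorescence (480/540 nm) read kinetically in 50 mM HEPES pH 7.8, 0.5 mM EDTA, 1 mM TCEP, 0.1 mg/ml BSA, 0.01% Tween-20.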

[7] = biological target: Luciferin 4-monooxygenase (Photinus pyralis) (UniProt P08659); test: Biochemical firefly luciferase enzyme assay for NPC (AID 624030);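 note: purified P. pyralis luciferase at 10 nM with luciferin and ATP substrate; 0% = DMSO and -100% = full luciferase inhibition by PTC124 control; nearly all actives have a fitted effect of over 70% in size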
Sequence of Luciferin 4-monooxygenase (Photinus pyralis) (P08659 whole entry, looked up): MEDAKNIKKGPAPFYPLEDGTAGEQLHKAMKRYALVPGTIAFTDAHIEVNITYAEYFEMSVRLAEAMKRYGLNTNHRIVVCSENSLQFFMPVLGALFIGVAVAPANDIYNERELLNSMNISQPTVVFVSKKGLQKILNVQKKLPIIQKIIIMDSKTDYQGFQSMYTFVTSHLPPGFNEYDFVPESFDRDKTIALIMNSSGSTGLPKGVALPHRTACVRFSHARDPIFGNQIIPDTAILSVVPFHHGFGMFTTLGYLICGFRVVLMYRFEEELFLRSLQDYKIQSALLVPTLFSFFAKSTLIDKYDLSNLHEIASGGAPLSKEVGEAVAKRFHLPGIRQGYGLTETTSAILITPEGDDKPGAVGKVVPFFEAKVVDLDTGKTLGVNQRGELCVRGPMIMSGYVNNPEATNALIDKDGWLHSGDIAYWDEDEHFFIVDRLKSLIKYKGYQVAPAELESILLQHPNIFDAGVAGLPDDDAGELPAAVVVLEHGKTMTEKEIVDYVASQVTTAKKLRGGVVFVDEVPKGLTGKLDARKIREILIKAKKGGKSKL
Method in brief: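 Purified P. pyralis luciferase at 10 nM in 50 mM Tris Acetate (final), luminescence read within 5 minutes of enzyme addition to compounds. Activity normalised to PTC124 versus DMSO; concentration-response curves classed by r2, magnitude and activity.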

[8] = S16 Schwann cell viability assay (CellTiter-Glo assay) (AID 624031);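 note: native untransfected S16 rat Schwann cells; cellular ATP luminescence as a viability measure; plate controls were DMSO-treated cells for no effect and cell-free wells for full effect; nearly all actives have a fitted effect of over 70% in size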
Method in brief: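 Following overnight culture in 10% FBS DMEM, parental S16 rat Schwann cells are dosed for 24 h at 37 °C. Viability is read as CellTiter-Glo luminescence and expressed as % activity relative to DMSO (0%) and no-cell wells.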

[9] = S16 Schwann cell PMP22 intronic element firefly luciferase assay (AID 624032);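 note: plate controls were DMSO for no effect and PTC124 positive control mean for full effect; nearly all actives have a fitted effect of over 30% in size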
Method in brief: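 Rat S16 Schwann cells stably carrying firefly luciferase driven by a PMP22 intronic element, in 10% FBS, treated 24 h at 37 C. ONE-Glo luminescence normalized to PTC124 control and DMSO (0%); curves classed by r2, magnitude and activity.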

[10] = Primary qHTS for inhibitors of SARS-S pseudo-typed particle cell entry (AID 1479145; calls by dose curve; note: potency is the fitted concentration of half-maximal effect; nearly all actives have a fitted effect of over 45% in size); details: outcome: dose series up to 57.1 µM unless noted
[11] = Primary qHTS for inhibitors of MERS-S pseudo-typed particle cell entry (AID 1479149; calls by dose curve; note: % is set by controls: 0 for no effect and ±100 for the full control effect; nearly all actives have a fitted effect of over 60% in size); details: outcome: dose series up to 57.1 µM unless noted
[12] = Primary qHTS to identify inhibitors of SARS-CoV-2 cell entry (AID 1645846; calls by dose curve; note: nearly all actives have a fitted effect of over 45% in size); details: SARS-CoV-2 pseudovirus cell entry assay, luminescence; activity change, negative = inhibition: at 57.1 µM (top of the series) unless noted
Method in brief: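 HEK293 cells stably expressing human ACE2, pre-treated 1 h with compound, then infected with MLV particles pseudotyped with Wuhan-Hu-1 spike (C-terminal 19-aa truncation). Luciferase luminescence after 48 h at 37 °C, normalised to spike PP and bald PP.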

[13] = NCATS anti-infectives library activity on HEK293 viability as a counter-qHTS vs the C. elegans viability qHTS (AID 1745854); note: potency is the fitted concentration of half-maximal effect
Method in brief: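 CellTiter-Glo luminescence, read on a CCD imager, scored viability of HEK293 cells after 24 hr compound exposure at 37C. Library tested in several concentrations, 1:5 steps, up to 41.7 uM; digitonin served as control.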

[14] = NCATS anti-infectives library activity on the primary C. elegans qHTS viability assay (AID 1745855; calls by dose curve; note: potency is the fitted concentration of half-maximal effect)
Method in brief: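 Titration-based screen in worms: eggs hatched overnight in M9, L1 larvae fed TOP10 capsules in S medium with compound, incubated 21 °C for 7 days; fluorescent objects gated by size and intensity at days 0, 3 and 7.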

[15] = biological target: Glutathione peroxidase 1 (Homo sapiens) (UniProt P07203); test: Primary qHTS Assay for Inhibitors of Recombinant Selenoprotein Glutathione Peroxidase 1 (GPX1) (AID 1845191); note: nearly all actives have a fitted effect of over 65% in size
Sequence of Glutathione peroxidase 1 (Homo sapiens) (P07203 whole entry, looked up): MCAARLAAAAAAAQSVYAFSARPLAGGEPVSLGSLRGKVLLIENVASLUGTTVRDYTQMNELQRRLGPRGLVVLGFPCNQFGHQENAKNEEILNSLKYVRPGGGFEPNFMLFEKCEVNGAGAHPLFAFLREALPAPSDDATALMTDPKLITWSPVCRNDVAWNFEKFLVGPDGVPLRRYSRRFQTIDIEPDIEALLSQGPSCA
Method in brief: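 GR-coupled readout: NADPH consumption tracked by fluorescence, ex 340/em 450 nm, at t=0 and after 15 min at RT. Final mix 10 nM GPX1, 1 mM GSH, 0.5 mM CHP, 0.5 mM NADPH, 100 nM GR, 0.01% BSA, following 30 min enzyme–compound preincubation.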

[16] = biological target: Phospholipid hydroperoxide glutathione peroxidase GPX4 (Homo sapiens) (UniProt P36969); test: Primary qHTS Assay for Inhibitors of Recombinant Selenoprotein Glutathione Peroxidase 4 (GPX4) (AID 1845192); note: nearly all actives have a fitted effect of over 65% in size
Sequence of Phospholipid hydroperoxide glutathione peroxidase GPX4 (Homo sapiens) (P36969 whole entry, looked up): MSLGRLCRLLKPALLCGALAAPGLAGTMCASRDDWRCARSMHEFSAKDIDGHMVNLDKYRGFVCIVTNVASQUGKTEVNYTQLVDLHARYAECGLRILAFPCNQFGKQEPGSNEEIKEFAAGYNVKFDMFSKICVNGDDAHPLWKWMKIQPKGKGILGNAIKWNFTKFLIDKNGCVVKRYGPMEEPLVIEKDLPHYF
Method in brief: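 Steps: GPX4 plus compound, 30 min RT; add GR/GSH/NADPH master mix; start with cumene hydroperoxide; read 340/450 nm fluorescence at 0 and 15 min. Finals were 200 nM GPX4, 1 mM GSH, 0.5 mM CHP, 0.5 mM NADPH, 100 nM GR.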

[17] = qHTS profiling for inhibitors of Plasmodium falciparum proliferation (AID 504749); note: nearly all actives have a fitted effect of over 60% in size; note: potency is the fitted concentration of half-maximal effect;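 for activity, negative = inhibition: 0% = DMSO vehicle and full inhibition = artemisinin control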; details: P. falciparum in erythrocytes, SYBR Green DNA, 72 h, at 28.7 µM (top of the series)
Method in brief: (§1)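 SYBR Green fluorescence (ex 485 nm, em 535 nm) reports parasite DNA after 72 h compound exposure of infected red cells at 0.3% parasitemia, 2.5% hematocrit; signal normalized to 0.29 uM artemisinin and vehicle wells.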

7G8 = test: as above; details: P. falciparum in erythrocytes, SYBR Green DNA, 72 h; series mostly up to 12.8 µM
Method in brief: as §1

AA1029 = test: as above; details: P. falciparum in erythrocytes, SYBR Green DNA, 72 h; series mostly up to 28.7 µM
Method in brief: as §1

AS120 = test: as above; details: P. falciparum in erythrocytes, SYBR Green DNA, 72 h; series mostly up to 28.7 µM
Method in brief: as §1

ATS95 = test: as above; details: P. falciparum in erythrocytes, SYBR Green DNA, 72 h; series mostly up to 28.7 µM
Method in brief: as §1

C2A = test: as above; details: P. falciparum in erythrocytes, SYBR Green DNA, 72 h; series mostly up to 28.7 µM
Method in brief: as §1

CP185 = test: as above; details: P. falciparum in erythrocytes, SYBR Green DNA, 72 h; series mostly up to 28.7 µM
Method in brief: as §1

CP192 = test: as above; details: P. falciparum in erythrocytes, SYBR Green DNA, 72 h; series mostly up to 28.7 µM
Method in brief: as §1

CP201 = test: as above; details: P. falciparum in erythrocytes, SYBR Green DNA, 72 h; series mostly up to 28.7 µM
Method in brief: as §1

CP203 = test: as above; details: P. falciparum in erythrocytes, SYBR Green DNA, 72 h; series mostly up to 28.7 µM
Method in brief: as §1

CP211 = test: as above; details: P. falciparum in erythrocytes, SYBR Green DNA, 72 h; series mostly up to 28.7 µM
Method in brief: as §1

CP215 = test: as above; details: P. falciparum in erythrocytes, SYBR Green DNA, 72 h; series mostly up to 28.7 µM
Method in brief: as §1

CC(=O)OC1C[C@H](O[C@@H]2C(O)C[C@H](O[C@@H]3C(O)C[C@@H](OC4CC[C@]5(C)C(CCC6C5CC(O)[C@@]5(C)C(C7=CC(=O)OC7)CC[C@@]65O)C4)OC3C)OC2C)O[C@H](C)[C@H]1O[C@H]1OC(CO)C(O)C(O)C1O (stereo partly specified)
active: Potency [10] 0.794 µM | Potency [13] 0.199 µM | Potency [14] 8.16 µM | Potency (7G8) 8.91 µM
-96.3%: activity change, negative = inhibition [12]
24.4%: max response ([4]; measured here: lipid channel max response)
20.6%: max response ([4]; measured here: cell count channel max response)
inactive: Potency [1] | Potency [2] | Potency [3] | activity change, negative = inhibition ([4]; at 57.5 µM (top of the series)) 1.49% | Potency [5] | Potency [6] | Potency [7] | Potency [8] | Potency [9] | Potency [11] | Potency [15] | Potency [16] | activity, negative = inhibition ([17]; parasite line A) -17.9% | activity, negative = inhibition ([17]; parasite line B) 17.8% | Potency (AA1029) | Potency (AS120) | Potency (ATS95) | Potency (C2A) | Potency (CP185) | Potency (CP192) | Potency (CP201) | Potency (CP203) | Potency (CP211) | Potency (CP215)
